We go through 7 compounds from PubChem BioAssay (Tox21).

The structures appear in SMILES notation. Values without a mark were called inactive. Records with an inconclusive call do not appear. The source made the active and inactive calls. Unless noted, calls follow the shape of the dose curve; as a rule, active = well fitted curve in the direction sought with a large enough effect in the repeat runs; inconclusive = weak or mixed curves; inactive = no such curve, though single readings can be large; an effect the other way counts as inactive or inconclusive.

Experiment [1] is described as follows: qHTS RealTime-Glo MT Cell Viability Assay in HEK293 cells - 0 hour (AID 1224880). Also: top concentration of the series differs between compounds; nearly all actives have a fitted effect of over 45% in size. In short, it runs like this: (§1)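 HEK293 + NanoLuc + prosubstrate, 600 cells/well; 5 h, 37 C/5% CO2; compound 23 nL in DMSO by pintool; 37 C; luminescence read at 0, 8, 16, 24, 32 and 40 h time points.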
For orientation: In qHTS, concentration-response curves come from the screen itself.

Experiment [2] in a line: A CellTox Green Cytotoxicity Assay to monitor cytotoxicity in HEK293 cells - 32 hour (AID 1224881). Also: nearly all actives have a fitted effect of over 40% in size. In short, it runs like this:
(§2)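 Tox21 screen in HEK293: membrane-impermeant cyanine dye fluoresces on binding dead-cell DNA; compound pinned 5 h post-seeding, plates held at 37 C, signal read repeatedly through 40 h.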

Experiment [3] can be described thus: A CellTox Green Cytotoxicity Assay to monitor cytotoxicity in HepG2 cells - 32 hour (AID 1224883). Also: nearly all actives have a fitted effect of over 50% in size. In short, it runs like this:
(§3)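 Measurements at 0, 8, 16, 24, 32 and 40 h of treatment captured CellTox Green fluorescence in HepG2 cells that had been co-plated with reagent and preincubated 5 h at 37 C/5% CO2.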

The nature of experiment [4]: A CellTox Green Cytotoxicity Assay to monitor cytotoxicity in HEK293 cells - 8 hour (AID 1224884). Also: nearly all actives have a fitted effect of over 35% in size. In short, it runs like this:
as §2

A short description of experiment [5]: qHTS RealTime-Glo MT Cell Viability Assay in HepG2 cells - 16 hour (AID 1224885). Also: nearly all actives have a fitted effect of over 50% in size. In short, it runs like this:
(§4)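 Compound treatment began 5 h after plating HepG2 cells (600/well) with NanoLuc luciferase and prosubstrate. Plates stayed at 37 C for 40 h; luminescence was captured at six time points, 0 h through 40 h.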

Experiment [6] can be described thus: qHTS RealTime-Glo MT Cell Viability Assay in HEK293 cells - 24 hour (AID 1224886). Also: top concentration of the series differs between compounds; nearly all actives have a fitted effect of over 50% in size. In short, it runs like this:
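Quantitative high-throughput screen of the Tox21 10K library in HEK293: cells and RealTime-Glo reagents plated together, compound added at 5 h, luminescence monitored through 40 h at 37 C.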

Experiment [7] in a line: qHTS RealTime-Glo MT Cell Viability Assay in HEK293 cells - 8 hour (AID 1224887). Also: top concentration of the series differs between compounds; nearly all actives have a fitted effect of over 50% in size. The gist of the method: as §1
Experiment [8] is described as follows: A CellTox Green Cytotoxicity Assay to monitor cytotoxicity in HEK293 cells - 16 hour (AID 1224888). Also: nearly all actives have a fitted effect of over 35% in size. In short, it runs like this: as §2
A short description of experiment [9]: qHTS RealTime-Glo MT Cell Viability Assay in HepG2 cells - 0 hour (AID 1224889). Also: nearly all actives have a fitted effect of over 50% in size. In short, it runs like this: as §4
Experiment [10] in a line: A CellTox Green Cytotoxicity Assay to monitor cytotoxicity in HepG2 cells - 8 hour (AID 1224890). Also: nearly all actives have a fitted effect of over 45% in size. In short, it runs like this:
as §3

Experiment [11] can be described thus: qHTS assay to identify small molecule antagonists of the estrogen receptor alpha (ER-alpha) signaling pathway using the BG1 cell line in the presence of 0.1 nM 17-beta-estradiol - cell viability counter screen (AID 1259241). Also: nearly all actives have a fitted effect of over 40% in size. In short, it runs like this: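 Cells were plated and left 24 hr, compounds in DMSO were pinned in, 17beta-estradiol was added to 0.1 nM final, and after 22 hr CellTiter-Fluor reagent was added for 30 min before fluorescence was read.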

The nature of experiment [12]: qHTS assay to identify small molecule antagonists of the androgen receptor (AR) signaling pathway using the MDA cell line in the presence of 0.5 nM R1881 - cell viability counter screen (AID 1259242). Also: nearly all actives have a fitted effect of over 45% in size. The gist of the method:
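Concentration-response screen of compounds for toxicity in MDA-kb2 reporter cells: 16 hr at 37C with 0.5 nM R1881, endpoint live-cell protease fluorescence measured in the reporter wells.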

Experiment [13] addresses Estrogen receptor (Homo sapiens) (UniProt P03372). Briefly: qHTS assay to identify small molecule antagonists of the estrogen receptor alpha (ER-alpha) signaling pathway using the BG1 cell line in the presence of 0.1 nM 17-beta-estradiol (AID 1259244). Also: nearly all actives have a fitted effect of over 50% in size. The gist of the method:
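Compounds were tested against 0.1 nM (final) 17beta-estradiol in VM7Luc4E2 cells, which express full-length ER-alpha and an ERE-luciferase reporter; luminescence was recorded following 22 h exposure.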

Experiment [14] can be described thus: qHTS assay to identify small molecule phospholipidosis (PLD) inducers (AID 1259344; active = well fitted curve in the direction sought with a large enough effect; an effect the other way counts as inactive or inconclusive). The gist of the method:
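Phospholipid accumulation was scored by imaging: fixed, Hoechst-counterstained HepG2 cells stained with LipidTOX Red after 24 h compound exposure at 37 C. Read-outs were pit count and pit intensity per well or per cell, with amiodarone and DMSO controls.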

A short description of experiment [15]: qHTS assay to identify small molecule HDAC inhibitors (AID 1259364). Also: potency is read from the fitted curve at half-maximal effect.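 Also: wild-type HCT-116 cells with endogenous class I/II HDAC activity; nearly all actives have a fitted effect of over 45% in size.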 As to activity change, negative = inhibition: top concentration of the series differs between compounds. In short, it runs like this:
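Screening used wild-type human colon HCT-116 cells incubated overnight, dosed with compounds for 2 hours, and assayed with a homogeneous luminogenic HDAC I/II reagent for 30 minutes at room temperature.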

Experiment [16] in a line: qHTS assay to identify small molecule HDAC inhibitors - cell viability counter screen (AID 1259365). The gist of the method:
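Counter screen in wild-type HCT-116 cells: compounds dissolved in DMSO are pin-transferred onto overnight-plated cells and left 2hr at 37C. ATP-based CellTiter-Glo luminescence then measures viable cells.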

Experiment [17] is described as follows: qHTS assay to identify small molecule agonists of the sonic hedgehog signaling (Shh) pathway - cell viability counter screen (AID 1259366). Also: nearly all actives have a fitted effect of over 50% in size. Also: potency is read from the fitted curve at half-maximal effect. In short, it runs like this: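 Cells are plated at 2,000 per well and left 4hr at 37C, 5% CO2 before compound addition. After 23hr of treatment, CellTiter-Fluor reagent is added for 1hr at 37C and fluorescence is measured.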

Experiment [18] is described as follows: A CellTox Green Cytotoxicity Assay to monitor cytotoxicity in HepG2 cells - 0 hour (AID 1224882). Also: nearly all actives have a fitted effect of over 35% in size. The gist of the method: as §3
Experiment [19] in a line: qHTS assay to identify small molecule antagonists of the sonic hedgehog signaling (Shh) pathway - cell viability counter screen (AID 1259367). Also: nearly all actives have a fitted effect of over 55% in size. Also: potency is read from the fitted curve at half-maximal effect. The gist of the method: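 Viability was read by CellTiter-Fluor fluorescence in the same wells, reagent added 23 hr into compound treatment and incubated 1 hr at 37C. The 3T3 Gli1-Luc reporter cells (2,000/well) received conditioned medium after compound and ran 24 hr.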

Experiment [20] deals with Androgen receptor (Homo sapiens) (UniProt P10275). Briefly: qHTS assay to identify small molecule antagonists of the androgen receptor (AR) signaling pathway using the MDA cell line in the presence of 0.5 nM R1881 (AID 1259243). Also: nearly all actives have a fitted effect of over 50% in size. In short, it runs like this:
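With R1881 held at 0.5 nM (final), compound effects on MMTV-luciferase expression in MDA-kb2 cells were scored by luminescence after a 16 hr, 37C incubation.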
% is scaled to controls: 0 for no effect and ±100 for the full control effect.

Chain of Estrogen receptor (Homo sapiens) (P03372 whole entry, looked up): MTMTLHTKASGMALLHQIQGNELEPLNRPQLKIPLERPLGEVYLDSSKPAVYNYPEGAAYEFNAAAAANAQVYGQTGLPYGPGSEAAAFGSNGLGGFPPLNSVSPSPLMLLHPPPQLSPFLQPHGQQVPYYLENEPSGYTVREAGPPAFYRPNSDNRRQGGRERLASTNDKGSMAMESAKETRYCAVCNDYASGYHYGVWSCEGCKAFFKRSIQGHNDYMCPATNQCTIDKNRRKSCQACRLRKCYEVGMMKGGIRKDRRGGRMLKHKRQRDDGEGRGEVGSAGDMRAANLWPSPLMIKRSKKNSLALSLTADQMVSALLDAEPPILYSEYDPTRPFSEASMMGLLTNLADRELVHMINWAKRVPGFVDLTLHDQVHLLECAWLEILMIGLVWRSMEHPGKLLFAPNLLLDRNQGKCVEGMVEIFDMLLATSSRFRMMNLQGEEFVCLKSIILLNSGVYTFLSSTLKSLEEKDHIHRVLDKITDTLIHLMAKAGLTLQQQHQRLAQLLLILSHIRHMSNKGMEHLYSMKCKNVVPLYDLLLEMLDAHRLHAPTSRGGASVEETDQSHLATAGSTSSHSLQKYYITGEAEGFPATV
Chain of Androgen receptor (Homo sapiens) (P10275 whole entry, looked up): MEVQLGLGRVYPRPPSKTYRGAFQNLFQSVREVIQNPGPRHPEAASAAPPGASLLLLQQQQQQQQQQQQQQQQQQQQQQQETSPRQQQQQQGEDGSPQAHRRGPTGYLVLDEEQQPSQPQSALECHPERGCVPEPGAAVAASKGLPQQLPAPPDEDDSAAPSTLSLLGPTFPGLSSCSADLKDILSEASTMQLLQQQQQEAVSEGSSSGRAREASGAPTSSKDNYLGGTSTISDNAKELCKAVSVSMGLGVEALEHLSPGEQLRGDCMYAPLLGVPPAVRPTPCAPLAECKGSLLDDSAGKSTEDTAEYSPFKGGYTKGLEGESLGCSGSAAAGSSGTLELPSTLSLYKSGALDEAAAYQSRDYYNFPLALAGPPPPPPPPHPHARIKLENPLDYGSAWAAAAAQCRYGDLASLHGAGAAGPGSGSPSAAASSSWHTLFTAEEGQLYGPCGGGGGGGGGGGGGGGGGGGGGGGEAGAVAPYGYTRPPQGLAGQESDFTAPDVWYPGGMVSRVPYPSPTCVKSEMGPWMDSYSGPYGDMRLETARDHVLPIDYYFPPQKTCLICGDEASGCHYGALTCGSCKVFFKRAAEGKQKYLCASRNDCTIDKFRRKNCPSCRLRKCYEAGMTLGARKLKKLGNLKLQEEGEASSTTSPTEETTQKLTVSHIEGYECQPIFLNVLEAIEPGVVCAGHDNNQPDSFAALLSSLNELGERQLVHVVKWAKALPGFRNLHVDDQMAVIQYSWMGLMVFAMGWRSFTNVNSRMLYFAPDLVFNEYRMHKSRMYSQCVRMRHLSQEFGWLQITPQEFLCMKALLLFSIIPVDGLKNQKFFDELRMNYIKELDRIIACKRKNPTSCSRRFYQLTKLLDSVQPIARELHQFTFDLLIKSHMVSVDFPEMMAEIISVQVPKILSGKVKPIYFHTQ

`CO[C@@H]1[C@@H](OC(N)=O)[C@@H](O)[C@H](Oc2ccc3c(O)c(NC(=O)c4ccc(O)c(CC=C(C)C)c4)c(=O)oc3c2C)OC1(C)C`: the Potency entry in experiment [1], in [2], in [3], in experiment [4], in experiment [6] and in [7] was “inactive” throughout. The Potency entry in [9], in experiment [11], in experiment [13], in experiment [15] and in [17] was “inactive” throughout. The compound was classed as inactive in experiment [5], in [8], in experiment [10], in experiment [12], in experiment [14] and in experiment [16].

As for `COc1ccc2c(c1OC)C(=O)O[C@@H]2[C@H]1c2c(cc3c(c2OC)OCO3)CCN1C`, the Potency result in experiment [1], in experiment [2], in experiment [4], in experiment [7], in [9] and in experiment [15] was “inactive” each time. Also, the compound was classed as inactive in [18], in [5], in experiment [8], in experiment [10], in [12] and in experiment [14]. Besides, the result in experiment [16] was inactive. Besides, the Potency in experiment [17] is 2.11 µM (active); in experiment [19], 3.35 µM (active).

For `O=S(=O)(O)c1cc(O)c2ccc(Nc3ccccc3)cc2c1`, the Potency entry in experiment [1], in experiment [2], in experiment [4], in [6], in experiment [7] and in experiment [11] was “inactive” in each case. Besides, the Potency entry in experiment [13], in experiment [17] and in [19] was “inactive” throughout. The call in experiment [18], in experiment [5], in [8], in experiment [10], in [12] and in [16] was inactive. Moreover, the Potency in [15] was 24.3 µM (active).

For the compound `Cc1cccc(C)c1OCC(C)N` (centres undefined), the Potency entry in experiment [1], in [2], in [3], in experiment [4], in [6] and in experiment [7] was “inactive” throughout. Also, the Potency entry in [9], in experiment [11], in [13], in experiment [15], in [17] and in experiment [19] was “inactive” each time. In addition, the result in experiment [5], in experiment [8], in experiment [10], in experiment [12], in experiment [14] and in [16] was inactive.

Turning to `O=C(OCc1ccccc1)C(=O)OCc1ccccc1`, the Potency result in experiment [1], in experiment [2], in [4], in experiment [6], in experiment [7] and in experiment [9] was “inactive” each time. For the same compound, the Potency entry in experiment [11], in [20], in [13], in experiment [15], in experiment [17] and in experiment [19] was “inactive” each time. Besides, the compound was called inactive in experiment [18], in [5], in experiment [8], in [10], in experiment [12] and in experiment [16].

Regarding `N[C@@H](CCC(=O)N[C@@H](CS)C(=O)NCC(=O)O)C(=O)O`, the activity change, negative = cytotoxicity in [1] was 8.63% [at 15.8 µM]; in experiment [6] it was 7.83% [at 15.8 µM]; in [7], 10.5% [at 15.8 µM]; in experiment [9] it was 1.78% [at 15.8 µM]; in experiment [11] it was -2.09% [at 19 µM]; in experiment [16], 2.26% [at 19 µM]. The results for the cytotoxicity increase in [2], in experiment [4] and in [10] were 2.25% [at 15.8 µM], 2.4% [at 15.8 µM] and -6.34% [at 15.8 µM], respectively. In addition, in experiment [18], the cytotoxicity is -0.523% [at 15.8 µM]. The activity change, negative = cytotoxic in experiment [5] was 2.53% [at 15.8 µM]. The activity change in [8] is 0.448% [at 15.8 µM]. Moreover, the viability change, negative = cytotoxic is 1.98% [at 19 µM] in experiment [12], -6.52% [at 19 µM] in [17] and 0.577% [at 19 µM] in [19]. Moreover, in experiment [14], the outcome was inactive. Further, in experiment [15], the activity change, negative = inhibition was -2.25% [at 19 µM].

In the case of `CCOc1cc(NC(C)=O)ccc1C(=O)OC`, the Potency result in experiment [1], in [2], in experiment [4], in [6], in [7] and in [9] was “inactive” in each case. Moreover, the Potency entry in experiment [11], in experiment [13], in experiment [15], in experiment [17] and in experiment [19] was “inactive” each time. The compound was called inactive in experiment [18], in experiment [5], in [8], in [10], in experiment [12] and in [14]. The outcome in experiment [16] was inactive.
